D2 PAM-1 – positive allosteric modulators of human D2 dopamine receptor | AID 485347 | potentiation, % at 10 µM | hit rate 0.34% among 340,000 | HEK293 T-REx D2, calcium flux, EC20 dopamine potentiation;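 active = potentiation over 3 SD above the plate norm, cut at about 30% in these data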
Target sequence (P14416 whole entry, looked up): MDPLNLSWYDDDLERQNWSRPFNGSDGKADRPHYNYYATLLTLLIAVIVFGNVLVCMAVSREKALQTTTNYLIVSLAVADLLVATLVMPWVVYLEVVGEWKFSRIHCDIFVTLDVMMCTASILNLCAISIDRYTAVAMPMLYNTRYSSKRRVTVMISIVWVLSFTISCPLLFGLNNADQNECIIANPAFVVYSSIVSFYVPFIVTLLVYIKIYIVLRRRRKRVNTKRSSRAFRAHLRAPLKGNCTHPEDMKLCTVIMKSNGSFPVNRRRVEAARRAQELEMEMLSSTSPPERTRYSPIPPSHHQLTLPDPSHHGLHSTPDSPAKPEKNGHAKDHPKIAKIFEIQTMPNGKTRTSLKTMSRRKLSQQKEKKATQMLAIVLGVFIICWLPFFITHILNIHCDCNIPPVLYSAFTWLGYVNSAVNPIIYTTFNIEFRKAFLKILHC
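Using a no-wash calcium dye in inducible, force-coupled HEK293 Trex cells expressing D2, we tracked fluorescence each second for 180 s after compound, then for 180 s after EC20 dopamine to detect augmented signalling.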
D2 ag-1 – human D2 receptor agonism in beta-arrestin assay; P14416; DiscoveRx PathHunter D2 beta-arrestin, luminescence, 90 min; 100% = 57 uM dopamine signal; activation, % (no concentration beside the values); hit rate 0.084% among 360,000; AID 624465; in the data active = activation above about 40%; inconclusive = between about 15% and that limit
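Agonist mode: compounds alone added to overnight-plated D2 PathHunter cells for 90 min at 37 C, with 57 uM final dopamine (EC100) defining full response. Beta-arrestin recruitment detected by chemiluminescent reagent, read after 1 h at ambient temperature.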
D2 PAM-2 – human D2 receptor positive allosteric modulation. hit rate 0.23% among 360,000. AID 624464. DiscoveRx D2 beta-arrestin cells, luminescence, 90 min; 100% = 57 uM dopamine signal. potentiation, % (no concentration beside the values); in the data active = potentiation above about 50%; inconclusive = mostly about 30% to 49%
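D2 cells co-treated with compound plus 50 nM dopamine (EC20) for 90 min at 37 deg C to detect potentiation. Beta-arrestin recruitment was read as enzyme-fragment luminescence after 1 h at ambient temperature. Full response was set by 57 uM dopamine.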
D2 ag-2 – activates the human D2 dopamine receptor | P14416 | HEK293 T-REx D2 cells, calcium flux agonist mode | activation, % at 2 µM | hit rate 0.53% among 340,000;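 active = activation over 3 SD above normal in the single-dose calcium agonist read, cut at about 30% in these data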
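Calcium-flux readout, 1 cycle/sec over 180 s following compound pin transfer, in inducible HEK293 Trex D2 cells (force-coupled); dopamine controls included. Positive calcium responses during this window marked compounds as potential agonists.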
D2 antag – D2 dopamine receptor (human) antagonism; P14416; HEK293 TREx D2 cells, calcium flux, dopamine EC80; inhibition, % at 10 µM; hit rate 2% among 340,000; AID 485344; in the data active = inhibition above about 30%; inactive = below that, where a call was filed
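Compounds are added to dye-loaded, induced HEK293 T-REx cells coupled to calcium release via D2; after a 3 min kinetic read an EC80 dopamine stimulus is given and fluorescence is recorded for 3 more min.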
D3 ag – confirmation of human D3 dopamine receptor agonists, beta-arrestin | AID 720506 | DiscoveRx D3 beta-arrestin cells, luminescence, 90 min | shares compounds with D2 ag-2 | hit rate 4% among 2,300 | Potency, µM (titrated, usually from 76.9 µM), hits mostly activators; note: nearly all actives have a fitted effect of over 70% in size
D2 ag-3 – counter-screen for D3 agonists: human D2 dopamine receptor agonism | shares compounds with D2 ag-2 | DiscoveRx PathHunter D2 beta-arrestin, luminescence, 90 min; response scale: percent relative to full dopamine signal | Potency, µM (titrated, usually from 76.9 µM), actives largely listed as activators | hit rate 5.9% among 2,300; note: nearly all actives have a fitted effect of over 70% in size
Hits are given with their value; i = inactive; ? = inconclusive; nt = no result given. A selection: hits, their analogues and other compounds. The true share with any hit is near 2.4%. Unless noted, calls come from the whole dose curve; as a rule, active = well fitted activation curve with a large enough effect; inconclusive = small, poorly fitted or top-dose-only effect; inactive = flat fitted curve, though single readings scatter.

SMILES | D2 PAM-1 | D2 ag-1 | D2 PAM-2 | D2 ag-2 | D2 antag | D3 ag | D2 ag-3
O=[N+]([O-])c1ccc(O)c(-c2cc(C(F)(F)F)nc(-c3ccccc3)n2)c1 | i | i | i | i | i | ? | i
COC(=O)c1cccc(NC(=O)CN2CCc3ccccc3C2)c1 | i | i | i | i | i | ? | i
Clc1cccc(CN2CCN(c3ncccn3)CC2)c1Cl | i | ? | i | 69 | 61 | i | 50µM
CCC(=O)N1CCc2cc(S(=O)(=O)CCC(=O)Nc3ccc(C)cn3)ccc21 | i | i | i | 57 | 64 | i | i
O=C(NC1CCCCC1)c1cc(C2CC2)nn1-c1ccccc1 | nt | i | i | nt | nt | i | i
Cc1ccc(S(=O)(=O)N2CCOC2CNC(=O)C(=O)NCc2ccc3c(c2)OCO3)cc1 (centres undefined) | i | i | i | i | 66.0 | i | i
S=C(Nc1ccc(Cl)cc1)c1nc2ccccc2s1 | i | i | i | i | i | nt | nt
CN1CCN(C(=O)c2ccccc2NC(=O)c2ccccc2Br)CC1 | i | i | i | i | i | nt | nt
COc1ccc(-c2cc(C(=O)N3CCCC(C(F)(F)F)C3)c3ccccc3n2)cc1 (centres undefined) | i | i | i | i | i | i | i
COc1ccc(N2CCN(Cc3nnc(-c4cccc(Br)c4)o3)CC2)cc1 | i | nt | nt | i | nt | nt | nt
CCOc1cc(Cn2c(-c3ccc(O)c(OCC)c3)nc3ccccc32)ccc1O | i | nt | nt | i | nt | nt | nt
COc1cc(CN2CCN(C(=O)CC(C)C)CC2)cc(OC)c1OC | i | i | i | i | i | nt | nt
O=c1c2cnn(-c3ccccc3)c2ncn1CCc1ccccc1 | i | i | i | 65 | i | i | i
COc1ccc(Cc2nnc(NC(=O)c3ccc(OC)c(OC)c3)s2)cc1OC | i | i | i | i | i | nt | nt
COc1ccc(S(=O)(=O)N2CCC(N3CCN(c4ccccc4)CC3)CC2)cc1 | i | nt | nt | 74 | 61 | i | ?
Cc1ccccc1NC(=O)c1ccc(CN2CCc3ccccc3C2)cc1 | nt | i | i | nt | nt | nt | nt
CCCc1nn2c(=O)cc(COC(=O)c3ccc4c(c3)OCO4)nc2s1 | i | nt | nt | i | nt | nt | nt
CC(OC(=O)c1cc[n+]([O-])cc1)C(=O)Nc1ccc(C(N)=O)cc1 (centres undefined) | i | i | i | i | i | i | i
O=C(CCN1CCN(c2ccccc2F)CC1)Nc1ccc(F)cc1 | i | i | i | i | 88 | ? | i
N#Cc1cnc2nc(SCc3ccccc3)nn2c1 | i | i | i | i | i | nt | nt
CC(C)CC(=O)N1CCN(Cc2ccc3c(c2)OCO3)CC1 | i | ? | i | 80 | i | i | ?
CC1(C(=O)NS(=O)(=O)C2CC2)CCN(C(=O)COc2ccc(Cl)cc2Cl)C1 (centres undefined) | nt | i | i | nt | nt | nt | nt
COc1ccc(Br)cc1/C=C/C(=O)Nc1ccc2ccccc2c1 | i | i | i | i | i | nt | nt
COc1ccc(N2C(=NC(=O)C3CC3)SC3CS(=O)(=O)CC32)cc1Cl (centres undefined) | i | i | i | i | i | nt | nt
COc1ccc(CNC(C)CCc2ccccc2)cc1 (centres undefined) | i | i | i | 64.5 | 61.5 | i | i
SMILES | D2 PAM-1 | D2 ag-1 | D2 PAM-2 | D2 ag-2 | D2 antag | D3 ag | D2 ag-3
O=S(=O)(Nc1cccc(-c2ccc(N3CCCCC3)nn2)c1)c1cccs1 | i | nt | nt | nt | nt | nt | nt
COc1ccc(/C=C/c2nnc(NC(=O)CSc3ccc(C)cc3)s2)cc1 | nt | i | i | nt | nt | nt | nt
COc1cccc(NC(=O)C(=O)NCCc2csc(-c3ccc(C)cc3)n2)c1 | i | nt | nt | i | nt | nt | nt
Cc1cccc(C)c1NC(=O)Cn1c(=O)n(Cc2ccccc2)c(=O)c2c(C)c(C(=O)N(C)C)sc21 | nt | nt | nt | i | nt | nt | nt
COc1ccc(NC(=O)CCCn2nc(C)c3sc4ccccc4c3c2=O)cc1 | i | nt | nt | i | nt | nt | nt
COc1cc(CN2CCN(CCCc3ccccc3)CC2CCO)cc(OC)c1 (centres undefined) | i | i | i | 63 | 65 | i | i

Assay outcomes from PubChem.
